Data on 40 compounds can be found in PubChem BioAssay (NCATS).

Inconclusive results are not listed. A number with no mark means an inactive call. The source made the active and inactive calls. The call rests on the fitted dose curve; in most records, active means well fitted cell-killing curve with a large enough effect; inconclusive means small, poorly fitted or top-dose-only effect; inactive means flat fitted curve, though single readings scatter.
Potency means the concentration at half of the fitted maximal effect.

The experiment can be described thus: qHTS of pediatric cancer cell lines to identify multiple opportunities for drug repurposing: Primary screen for RD cells (AID 1347104). Further: nearly all actives have a fitted effect of over 55% in size. As to conditions: RD rhabdomyosarcoma viability, CellTiter-Glo luminescence, 48 h; series mostly up to 46 µM; activity change, negative = cytotoxic: at the top concentration. The text has this:
Drug repurposing or repositioning has been offered as a strategy for drug development in oncology programs. This approach has special potential for childhood cancers and other rare or orphan diseases, where the expected return on new drug development has been a disincentive to pharmaceuticals. […] In this project we exploit the poly-pharmacology of drugs to discover new indications via phenotypic screening of a panel of 19 well-characterized cell lines derived from solid tumors seen in children and adolescents. The goal is to identify approved drugs with previously unrecognized anticancer properties that has the potential to reveal new mechanisms and biological processes involved in carcinogenesis or drug resistance. We employed a titration-based paradigm (quantitative high-throughput screening or qHTS), where all compounds were tested at multiple concentrations for their effect on cell viability. Concentration-response curves (CRCs) were derived directly from the primary screen, and both potency and efficacy values were used to identify compounds with robust bioactivity profiles. We screened the NIH Chemical Genomics Center (NCGC) Pharmaceutical Collection (NPC) and Mechanism Interrogation Plate (MIPE) small molecule collections of approved and investigational compounds against these cell lines; and measured metabolically active cells after 48 hours of compound treatment as a proxy for cell viability. […] Assay Submitter: Nathalia J. Martinez, National Center for Advancing Translational Sciences, National Institutes of Health, Rockville, MD, USA; email: natalia.martinez@nih.gov Shen, M et al. Quantitative high-throughput phenotypic screening of pediatric cancer cell lines identifies multiple opportunities for drug repurposing. Oncotarget 2017 Dec 19;9(4):4758-4772. PMID 29435139.
The cells were obtained from University of North Carolina (UNC), Pediatric Preclinical Testing Program (PPT), and Coriell Institute (CI). qHTS cell viability assay: Cells were assayed in growth media at a density of 500-1,000 cells/well. Five microliters of cells were dispensed into 1,536-well, white, solid-bottom, TC-treated plates (Greiner Bio One) using a multidrop dispenser and incubated at 37 degrees C, 5% CO2, under a humidified atmosphere for 5 hours. Twenty-three nanoliters of compounds and controls (neutral control DMSO or positive control bortezomib at final concentration of 2.3 µM) were subsequently transferred by Kalypsys pintool. For primary screens, the MIPE collection was tested at 11-point dilutions (final concentrations range from 0.78 nM to 46 µM) and the NPC collection at 8-point dilutions (final concentrations range from 0.59 nM to 46 µM). Compounds tested in follow-up screens were assayed at 11-point dilutions. Cells were incubated for 48 hours, followed by addition of 3 µL of CellTiter-Glo (Promega). After a 15 min incubation at room temperature, samples were analyzed for luminescence intensity using a ViewLux High-throughput CCD imager equipped with clear filters.
For orientation: In qHTS, concentration-response curves come from the screen itself.
In the case of `COc1ccc2c3n(c(=NC(=O)c4cccnc4)nc2c1OC)CCN3`, the Potency is 1.87 µM (active).

Take `O=C(O)CCc1ccc(NCc2cccc(Oc3ccccc3)c2)cc1`: the “activity change, negative = cytotoxic” value is -5.87%.

On to `CNC[C@H](O)c1cccc(O)c1`, for which the Potency result is “inactive”.

For `Cc1cnc(NC(=O)C2=C(O)c3ccccc3S(=O)(=O)N2C)s1`, the Potency entry was “inactive”.

As for `COc1cc2nccc(Oc3ccc(NC(=O)NC4CC4)c(Cl)c3)c2cc1C(N)=O`, the Potency is 14.8 µM (active).

With `Cc1ccc(-n2nc(C(C)(C)C)cc2NC(=O)Nc2ccc(OCCN3CCOCC3)c3ccccc23)cc1`, the Potency was 26.4 µM (active).

`CCOc1cc(N2CCC(O)CC2)ccc1Nc1ncc2c(n1)N(C)c1ccccc1C(=O)N2C`: the Potency is 0.148 µM (active).

In the case of `O=S(=O)(N=Cc1c(O)ccc2ccccc12)c1cccs1`, the “activity change, negative = cytotoxic” value is -19.2%.

With `C#Cc1cccc(Nc2ncnc3cc(OCCOC)c(OCCOC)cc23)c1`, the “activity change, negative = cytotoxic” value was -19.2%.

For the compound `O=C(O)COCCN1CCN(C(c2ccccc2)c2ccc(Cl)cc2)CC1` (stereo not given), the Potency result was “inactive”.

Consider `CO[C@@H]1[C@H](N(C)C(=O)c2ccccc2)C[C@H]2O[C@]1(C)n1c3ccccc3c3c4c(c5c6ccccc6n2c5c31)C(=O)NC4`, for which the “activity change, negative = cytotoxic” value was -24.6%.

As for `CCCc1nc2c(C)cc(-c3nc4ccccc4n3C)cc2n1Cc1ccc(-c2ccccc2C(=O)O)cc1`, the Potency result is “inactive”.

Regarding `CS(=O)(=O)c1cccc(CNc2nc(Nc3ccc4c(c3)CCC(=O)N4)ncc2C(F)(F)F)c1`, the Potency was 16.6 µM (active).

`N[C@@H]1CONC1=O`: the Potency entry is “inactive”.

As for `CS(=O)(=O)Oc1ccc2c(NC(N)=O)c(C(=O)c3ccc(Cl)cc3Cl)oc2c1`, the Potency was 13.2 µM (active).

Consider `NC[C@H](O)c1ccc(O)c(O)c1`, for which the Potency entry is “inactive”.

`O=C(O)[C@@H](c1ccc(OCc2ccc3ccccc3n2)cc1)C1CCCC1`: the “activity change, negative = cytotoxic” value was -10.5%.

For `CCC(C)(C)C(=O)O[C@H]1C[C@@H](C)C=C2C=C[C@H](C)[C@H](CC[C@@H]3C[C@@H](O)CC(=O)O3)[C@H]21`, the Potency result is “inactive”.

As to `Cc1oncc1C(=O)Nc1ccc(C(F)(F)F)cc1`, the “activity change, negative = cytotoxic” value was -20.7%.

With `NC(=O)c1ccc(-c2nc(-c3ccc4c(c3)OCO4)c(-c3ccccn3)[nH]2)cc1`, the “activity change, negative = cytotoxic” value is 7.42%.

As to `Fc1ccc(Cl)cc1-c1nc(Nc2ccncc2)c2nccnc2n1`, the “activity change, negative = cytotoxic” value was -6.77%.

Turning to `NCCCC(N)(C(=O)O)C(F)F` (stereo not given), the “activity change, negative = cytotoxic” value is -0.632%.

Regarding `O=c1[nH]cnc2[nH]ncc12`, the Potency result was “inactive”.

For the compound `Nc1nc2c(ncn2COCCO)c(=O)[nH]1`, the Potency result was “inactive”.

On to `Cc1c(CN2CCN(C(=O)C(C)C)CC2)sc2c(N3CCOCC3)nc(-c3cnc(N)nc3)nc12`, for which the Potency is 0.935 µM (active).

For `Cc1[nH]c(=O)c(C#N)cc1-c1ccc2nccn2c1`, the Potency result is “inactive”.

Regarding `c1ccc(-c2nn3c(c2-c2ccnc4cc(OCCN5CCOCC5)ccc24)CCC3)nc1`, the “activity change, negative = cytotoxic” value was -22.5%.

For the compound `COCCNCCCn1c(C(=O)CF)c(-c2ccc(C)cc2)c2c(N)ncnc21`, the “activity change, negative = cytotoxic” value is -2.62%.

In the case of `CC(C)NCC(O)COc1ccc(COCCOC(C)C)cc1` (stereo not given), the Potency entry is “inactive”.

Consider `Cc1ccc(N(CC2=NCCN2)c2cccc(O)c2)cc1`, for which the “activity change, negative = cytotoxic” value was -23.7%.

For `CNC(=O)c1ccc(N2C(=S)N(c3ccc(C#N)c(C(F)(F)F)c3)C(=O)C2(C)C)cc1F`, the “activity change, negative = cytotoxic” value was -14.3%.

Take `Cc1cc(C=c2sc3nc4ccccc4n3c2=O)c(C)n1-c1ccccc1`: the “activity change, negative = cytotoxic” value was 3.73%.

For `OCCn1cc(-c2cnc3nnn(Cc4ccc5ncccc5c4)c3n2)cn1`, the “activity change, negative = cytotoxic” value is 5.36%.

For `CC(C)OC(=O)C1=CN(C(=O)c2ccc(F)c(F)c2)CC(C)(C)c2c1[nH]c1ccccc21`, the “activity change, negative = cytotoxic” value is -2.07%.

As to `O=C1CCc2cc(OCCCCc3nnnn3C3CCCCC3)ccc2N1`, the Potency result was “inactive”.

Turning to `NS(=O)(=O)c1cc2c(cc1Cl)NC=NS2(=O)=O`, the Potency entry is “inactive”.

For `CCn1cc(C(=O)O)c(=O)c2cc(F)c(N3CCNC(C)C3)c(F)c21` (stereo not given), the Potency entry was “inactive”.

Regarding `c1ccc([C@H]2CN3CCSC3=N2)cc1`, the Potency entry was “inactive”.

Turning to `CNC(=O)c1ccc(C)c(-n2c(C)cc(OCc3ccc(F)cc3F)c(Br)c2=O)c1`, the “activity change, negative = cytotoxic” value is -22.6%.

Take `Cc1ccc(NC(=O)c2cccc(C(C)(C)C#N)c2)cc1Nc1ccc2ncn(C)c(=O)c2c1`: the Potency is 1.18 µM (active).
